Several values for one entry are separate records, joined by “and”; a condition that tells them apart may be missing. Identical values can stand only once. In all, about 16,000 compounds went through this assay and about 4,000 (25%) were called active. About 26% were inconclusive and are not listed. Calls follow the shape of the dose curve; as a rule, active = well fitted curve in the direction sought with a large enough effect; inconclusive = small, poorly fitted or top-dose-only effect, or effect the other way; inactive = no such curve, though single readings can be large or run the other way. Not all results are given here.
% is scaled to controls: 0 for no effect and ±100 for the full control effect.

The target of the assay is Cytochrome P450 2C9 (Homo sapiens) (UniProt P11712). Put plainly: Cytochrome panel assay with activity outcomes. The conditions noted are these: recombinant CYP, pro-luciferin dealkylation, luminescence, p450-cyp2c9; series mostly up to 57.1 µM; activity, negative = inhibition: at the top concentration.
Chain of Cytochrome P450 2C9 (Homo sapiens) (P11712 whole entry, looked up): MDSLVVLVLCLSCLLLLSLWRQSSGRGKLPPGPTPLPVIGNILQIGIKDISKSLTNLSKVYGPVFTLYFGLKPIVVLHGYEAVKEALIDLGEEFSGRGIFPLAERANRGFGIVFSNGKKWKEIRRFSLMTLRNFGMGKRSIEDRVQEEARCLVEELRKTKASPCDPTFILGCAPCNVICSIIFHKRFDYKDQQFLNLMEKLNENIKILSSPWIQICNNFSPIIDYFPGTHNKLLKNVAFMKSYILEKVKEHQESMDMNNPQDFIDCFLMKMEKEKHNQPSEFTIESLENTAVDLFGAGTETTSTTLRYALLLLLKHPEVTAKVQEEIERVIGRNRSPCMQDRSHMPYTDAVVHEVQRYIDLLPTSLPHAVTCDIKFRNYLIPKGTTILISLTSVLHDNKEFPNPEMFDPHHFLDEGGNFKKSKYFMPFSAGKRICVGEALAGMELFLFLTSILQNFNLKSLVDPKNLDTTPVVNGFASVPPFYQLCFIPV
By AC50 is commonly meant the concentration giving half of the maximal activity seen. Regarding `CCOC(=O)Cc1csc(NC(=O)c2ccc(Cl)nc2)n1`, the concentration at half-maximal activity (AC50) was 11.2 µM (active). Consider `CNc1nc(-c2cccc(C#N)c2)nc2ccccc12`, for which the activity, negative = inhibition is -18.8% [at 2.29 µM] (inactive). For the compound `O[C@@H](c1ccccc1)C1CCN(CCc2ccccc2)CC1`, the “activity, negative = inhibition” value was -14.1% (inactive). With `COc1cccc(NC(=O)COC(=O)c2c3c(nc4ccccc24)CCC(C)C3)c1` (stereo not given), the AC50 is 11.2 µM (active).

In the case of `Clc1ccc(C2=C3CCCCn4c(-c5ccccc5)c[n+](c43)C2)cc1`, the “activity, negative = inhibition” value is -19.6% (inactive). Still for that read-out and setting: for `CC(C)(C)NC(=O)C(c1ccccn1)N(C(=O)C1CSC(=O)C1)c1ccc(F)cc1` (stereo not given) the value was -13.1% (inactive). In the case of `O=C(Nc1c2c(nn1-c1ccc(F)cc1)CS(=O)(=O)C2)C12CC3CC(CC(C3)C1)C2`, the “activity, negative = inhibition” value is -21.8% (inactive).

In the case of `O=C(O)c1ccccc1-c1ccccc1C(=O)Nc1ccc2c(c1)Cc1cc(F)ccc1-2`, the AC50 is 2.51 µM (active). Turning to `NN(CC(=O)O)CC(=O)O`, the activity, negative = inhibition was 17.7% [at 11.4 µM] (inactive). In the case of `O=S(=O)(c1ccccc1)N1CCC2(CCCN(c3ccccn3)C2)CC1`, the AC50 was 1 µM (active). On the same count and under the same terms, with `C=CCc1cccc(C2Nc3ccccc3C(=O)N2O)c1O` (stereo not given) the figure was 5.01 µM (active). In the case of `COc1ccccc1-c1ccc2ncnc(NCc3ccccc3)c2c1`, the concentration at half-maximal activity (AC50) was 0.501 µM (active).

In the case of `CCC(Sc1nc2cc3c(cc2c(=O)n1Cc1ccco1)OCO3)C(=O)Nc1ccccc1OC` (stereo not given), the AC50 was 0.631 µM (active). Regarding `O=C(NNC(=O)C1CCCCC1)c1cnccn1`, the “activity, negative = inhibition” value is -34.4% (inactive). Same read-out and setting: for `CN(C)CCNS(=O)(=O)N(C)C` the value was 11.3% [at 11.4 µM] (inactive); for `COc1ccc(-c2nc3cnc(Nc4cccc(OC)c4)nc3n(Cc3cccs3)c2=O)cc1`, -0.306% (inactive). For the compound `Cc1ccc(-n2c(O)c(/C=N/n3cnnc3)c3ccccc3c2=O)cc1`, the AC50 is 0.794 µM (active). Regarding `CC(=O)NS(=O)(=O)c1ccc(NC(=S)NC(=O)C(C)(C)C)cc1`, the “activity, negative = inhibition” value is -2.25% (inactive). Regarding `CC(=O)c1c(C)nc(-c2ccccc2)n1O`, the “activity, negative = inhibition” value was -12.8% (inactive). On to `Cc1ccc(C(=O)NNC(=O)c2cc3cc4ccccc4nc3s2)cc1`, for which the “activity, negative = inhibition” value is -26% (inactive). `O=C(NCCO[N+](=O)[O-])c1cccnc1`: the AC50 is 2 µM (active).

In the case of `C[N+](C)(C)c1cc2c(nn1)Nc1ccccc1S2`, the activity, negative = inhibition was -3.44% [at 11.4 µM] (inactive). With `COc1ccc(C2C(=O)N(C3CCCCCC3)CC(=O)N2Cc2ccccc2)cc1OC` (stereo not given), the concentration at half-maximal activity (AC50) was 12.6 µM (active). For `CSC1=N/C(=C\c2ccc3c(c2)OCO3)C(=O)S1`, the “activity, negative = inhibition” value is -17.8% (inactive).

For the compound `CNNCc1ccc(C(=O)NC(C)C)cc1`, the activity, negative = inhibition was -25.5% [at 25.6 µM] (inactive). The same measure, in the same setting: with `CC(=NC1CCCCC1)c1ccccc1O` the figure was -0.794% [at 11.4 µM] (inactive). As for `O=C(O)NCC1CCCCC1` (tested in a mixture with another compound), the activity, negative = inhibition is -18.2% [at 11.4 µM] (inactive). With `CO[C@H]1COC(=O)C/C=C\[C@H](C)[C@@H](OC)COC(=O)[C@@H](C)COC(=O)C/C=C\[C@@H]1C`, the AC50 was 2.51 µM (active). In the case of `CO[C@H]1COC(=O)CCC[C@@H](C)[C@H](OC)COC(=O)[C@H]2CCCN2C(=O)C/C=C\[C@@H]1C`, the activity, negative = inhibition is 5.44% [at 11.4 µM] (inactive). On to `COc1ccccc1CNc1ncncc1-c1ccccc1Cl`, for which the “activity, negative = inhibition” value was -27.8% [at 2.29 µM] (inactive). Take `CC(=O)Nc1ccc(NC(=O)C/C(C)=N/NC(=O)C(=O)N2CCCC2)cc1`: the “activity, negative = inhibition” value is 8.88% (inactive). Consider `N[C@H](Cc1ccc(Cl)cc1)C(=O)O`, for which the “activity, negative = inhibition” value was 23.1% (inactive). For the compound `CO[C@H]1COC(=O)C/C=C\[C@H](C)[C@H](OC)COC(=O)[C@@H](C)COC(=O)C/C=C\[C@@H]1C`, the activity, negative = inhibition was -5.38% [at 11.4 µM] (inactive) and 5.78% [at 11.4 µM] (inactive). Turning to `O=c1c(-c2nc3ccccc3s2)cccn1Cc1ccccc1`, the concentration at half-maximal activity (AC50) is 3.16 µM (active).

Regarding `O=c1c(-c2cccc(Cl)c2)nc2cncnc2n1Cc1ccccc1Cl`, the AC50 was 3.98 µM (active). As to `Cc1ccc2nc(-c3ccc(NC(=O)c4ccc(N)cc4)c(S(=O)(=O)O)c3)sc2c1`, the activity, negative = inhibition is -3.37% [at 11.4 µM] (inactive). As to `Cc1cnnn1-c1ccc(C(=O)CCl)cc1`, the “activity, negative = inhibition” value is -4.42% (inactive).

Take `COc1ccc(C(=O)Nc2ccc3c(c2)nc(CN2CCN(C(C)=O)CC2)n3C)cc1`: the “activity, negative = inhibition” value is -29% (inactive). As for `Cn1cccc1C(=O)N1CCC[C@@]2(CCN(c3ccccc3)C2)C1`, the “activity, negative = inhibition” value was -11.1% (inactive). For `Cc1ccc(C)c(Cn2cnc3c(cnn3C(C)(C)C)c2=O)c1`, the AC50 was 8.91 µM (active).

Turning to `O=C(Cn1ccc(=O)[nH]c1=O)Nc1ccc(C(=O)O)c(O)c1`, the activity, negative = inhibition was -4.1% [at 11.4 µM] (inactive). For `COC(=O)[C@@]1(Cc2ccc(F)cc2)[C@H]2c3cc(C(=O)N4CCCC4)n(CCc4ccc(OC)c(Br)c4)c3C[C@H]2CN1C(=O)c1ccccc1`, the AC50 is 3.16 µM (active).

Take `Cc1ccc(S(=O)(=O)N[C@H](C(=O)N2CCC(C(=O)NCC(=O)O)CC2)C(C)C)cc1`: the “activity, negative = inhibition” value is -28.2% (inactive). On the same count and under the same terms, for `C/C(CCN1CCc2nc(-c3ccccc3)c(-c3ccccc3)cc2C1)=N\OC[C@@H](C)[C@H](OCc1ccccc1)C(C)C` the value was -9.58% [at 11.4 µM] (inactive). Take `COc1cc([C@H]2c3cc4c(cc3[C@@H](O)[C@@H]3COC(=O)[C@H]23)OCO4)cc(OC)c1OC`: the AC50 was 6.31 µM (active). Same read-out and setting: with `BrC(c1cccc2ccccc12)c1cccc2ccccc12` the figure was 3.16 µM (active).

`CCn1c(SCc2ccc(C)cc2)nnc1-c1nn(-c2ccccc2)ccc1=O`: the “activity, negative = inhibition” value was -19.9% (inactive). As to `Cc1ccc(-c2ccc(/C=N/N3C(=O)C4C5C=CC(C6CC56)C4C3=O)o2)c([N+](=O)[O-])c1` (stereo not given), the half-maximal activity concentration (AC50) is 5.01 µM (active).

As for `CCN(CC)CCn1c(=S)[nH]c2cc3c(cc2c1=O)OCO3`, the “activity, negative = inhibition” value is -28.2% (inactive). On the same count and under the same terms, for `COc1cc(/C=C\C(=O)N2CCC=CC2=O)cc(OC)c1OC` the value was 17.9% [at 25.6 µM] (inactive). Turning to `CC(=O)Nc1ccc(NC(=O)CC2Nc3cccc4cccc(c34)NC2=O)cc1` (stereo not given), the AC50 is 5.01 µM (active). Take `N[C@]1(C(=O)O)CCc2cc(P(=O)(O)O)ccc21`: the “activity, negative = inhibition” value was -9.65% (inactive). `Cc1cc(O)c(/C=N/Nc2cccc(Cl)c2)c(=O)o1`: the AC50 is 3.16 µM (active). Consider `CC(C)NC(=O)N1CCC2(CC1)CCN(C(=O)c1cccc(F)c1)CC2`, for which the “activity, negative = inhibition” value is 27.3% (inactive). On the same count and under the same terms, with `O=C(O)/C=C\C(=O)Nc1ncn[nH]1` the figure was -8.21% [at 11.4 µM] (inactive).

Values taken from PubChem BioAssay AID1851 (National Center for Advancing Translational Sciences (NCATS), 2009).
